Assay results: PubChem BioAssay
“And” between values parts separate entries of the source, which are not always exact repeats. Equal values may be shown once. The source made the active and inactive calls.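 How the source made its calls, unless noted: active means compound raises GLP1 secretion from the human gut endocrine cells, with no numeric limit stated; inactive means the rest.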

Tests used:
[1] = hESC survival regulators, cell-based (AID 493140; call rule not given here;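 further: cells exposed to compounds for four days before counting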); conditions: human embryonic stem cell survival screen; stronger effect = higher value
[2] = liver-stage malaria parasite growth inhibition, primary screen, cell-based, HepG2, luciferase luminescence, HepG2 viability (AID 624349; in the data active means parasite load remaining mostly below about 12%, no sharp cut-off; inactive means mostly above about 10%;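 further: 100% = mean of DMSO negative control wells on the same plate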); conditions: P. berghei liver stage in HepG2, luciferase luminescence, concentration not given here; parasite load remaining: stronger effect = lower value; viability: measured here: HepG2 viability without parasites
[3] = stimulators of nuclear beta-catenin in C2C12, primary screen, imaging, WNT3A-conditioned medium, mouse C2C12, NPC library (AID 1117326; in the data active means nuclear beta-catenin stimulation mostly above about 4.2%, no sharp cut-off; inactive means mostly below about 10%); conditions: stronger effect = higher value
[4] = stimulators of insulin release from INS-1E, primary screen, cell-based, 5 mM glucose, NPC library (AID 1117329;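 active means compound raises insulin release from rat beta cells at 5 mM glucose, no numeric limit stated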); conditions: rat INS-1E insulin secretion, at 10 µM, stronger effect = higher value
[5] = growth inhibition of GSK3B-pretreated HCT116 cells – cell-based, CellTiter-Glo, 0.2 to 20 µM (AID 1117336;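 active means compounds lowering colon cancer cell viability after pretreatment blocking the GSK3B kinase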); conditions: HCT116 viability after GSK3B inhibitor, at 20 µM, stronger effect = higher value
[6] = inhibition of endothelial tube formation, primary screen, imaging, VEGF stimulated, CD31 staining, tube area, NPC library (AID 1117340;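 active means compound that reduces growth-factor-driven endothelial tube area in a mixed cell culture, no cutoff stated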); conditions: VEGF-stimulated ADSC/ECFC co-culture, at 10 µM, stronger effect = higher value
[7] = glucagon-like peptide 1 release enhancers, primary assay, NCI-H716 cell line, NPC library (AID 1117341); conditions: NCI-H716 cells, at 10 µM, stronger effect = higher value
[8] = HCT116 colon cancer cell growth inhibition, primary screen, CellTiter-Glo luminescence, NPC library (AID 1117342;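 active means compounds that lower survival of HCT116 colon cancer cells in the luminescence readout, no numeric limit stated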); conditions: at 20 µM (top of the series)
[9] = CellTiter-Glo luminescent readout of SW480 viability loss, NPC library primary (AID 1117343;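 active means compounds that lower viability of the colon cancer cells in the luminescence readout, with no numeric limit stated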); conditions: CellTiter-Glo luminescence; at 20 µM (top of the series) unless noted
[10] = decreased DLD-1 cellular survival, CellTiter-Glo luminescent readout, NPC compound collection, primary HTS (AID 1117346;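 active means compounds that lower survival of DLD-1 colon cancer cells in the luminescence readout, no cutoff given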); conditions: DLD-1 viability, CellTiter-Glo luminescence; at 20 µM (top of the series)
[11] = differential killing of epithelial or mesenchymal cells, primary screen, imaging, PC-3E GFP, TEM4-18 mCherry, co-culture (AID 1345086;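 active means compounds killing one labelled cell type while sparing the other, by normalised counts and ratio limits, not self-fluorescent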;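 on all read-outs here: cells exposed to compound for 72 h before imaging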;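 on red/green cell ratio (normalised): normalised mesenchymal count divided by normalised epithelial count so high means epithelial killing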); conditions: imaging cell counts, at 1 µM; for red/green cell ratio (normalised): actives lie on both sides, counts scaled to control wells, 1 = unselective
[12] = sensitizers of A549 cells to miR-34 induction, primary screen, imaging, A549 dox-inducible miR-34, nuclei and caspase counts (AID 1347080;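 active means compounds whose cell count with miR-34 switched on is under 0.7 times the count with it off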); conditions: A549 miR-34 inducible, Hoechst nuclei count, 48 h
[13] = survival rescue of mitochondrial mutant cells in low glucose, primary screen, MELAS cybrids, Rieske KO mouse fibroblasts, CellTiter-Glo (AID 1508586;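 active means mean z-score across replicates of 1.96 or higher in either the MELAS or the Rieske mutant cell line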;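 further: z relative to plate mean and SD of compound and empty wells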)
[14] = target: NAD(+) hydrolase SARM1 (Homo sapiens) (UniProt Q6SZW1); experiment: SARM1 TIR NADase inhibitors, cell lysate, NAD-Glo luminescence (AID 1508614;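 active means compound whose remaining NAD level is above about 45 nM, limit read from the data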); conditions: SAM-TIR HEK293T lysate NADase, at 1 µM, stronger effect = higher value
[15] = measured here: epithelial PC-3E GFP cell survival
[16] = measured here: mesenchymal TEM4-18 mCherry cell survival
[17] = stronger effect = lower value, cell number ratio, induced over uninduced
[18] = measured here: relative caspase fold change +Dox/-Dox
[19] = measured here: total cells with miR-34 induction, stronger effect = lower value
[20] = measured here: total cells without miR-34 induction
[21] = MELAS cybrid survival, CellTiter-Glo 48 h, stronger effect = higher value
[22] = Rieske KO mouse fibroblast survival, CellTiter-Glo 72 h

Chain of NAD(+) hydrolase SARM1 (Homo sapiens) (Q6SZW1 whole entry, looked up): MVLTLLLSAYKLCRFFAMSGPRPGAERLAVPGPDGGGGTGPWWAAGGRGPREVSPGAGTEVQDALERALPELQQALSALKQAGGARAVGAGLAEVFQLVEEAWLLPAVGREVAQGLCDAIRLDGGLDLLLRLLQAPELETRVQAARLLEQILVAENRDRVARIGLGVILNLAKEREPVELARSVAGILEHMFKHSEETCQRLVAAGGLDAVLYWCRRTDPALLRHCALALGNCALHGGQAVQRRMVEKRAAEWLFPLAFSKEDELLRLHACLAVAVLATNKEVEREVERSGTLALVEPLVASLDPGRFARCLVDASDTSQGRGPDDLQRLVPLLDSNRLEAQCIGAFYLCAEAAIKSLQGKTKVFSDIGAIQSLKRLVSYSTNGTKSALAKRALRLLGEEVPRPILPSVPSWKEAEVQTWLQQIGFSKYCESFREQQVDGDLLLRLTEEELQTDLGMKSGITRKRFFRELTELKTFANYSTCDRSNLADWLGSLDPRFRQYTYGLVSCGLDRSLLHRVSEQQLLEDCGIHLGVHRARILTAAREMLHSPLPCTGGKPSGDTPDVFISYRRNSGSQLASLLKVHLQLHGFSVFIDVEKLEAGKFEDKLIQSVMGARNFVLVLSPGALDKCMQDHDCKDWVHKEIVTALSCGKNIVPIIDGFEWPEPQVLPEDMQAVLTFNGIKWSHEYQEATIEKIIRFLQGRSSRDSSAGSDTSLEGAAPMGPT

With `NCCc1ccn[nH]1` the survival [1] was 17.5 (inactive), the parasite load remaining [2] was 35.3% (inactive) and 97.6% (inactive) and the viability [2] was 49.8% and 93.1%. For the same compound, the nuclear beta-catenin stimulation ([3]; at 10 µM) was 1% (inactive), the nuclear beta-catenin stimulation ([3]; stimulation, at 2 µM) was 0.9% and the insulin secretion stimulation [4] was -1.5% (inactive). The viability decrease [5] was -5% (inactive), the tube area decrease [6] was -21.4% (inactive) and the GLP1 secretion stimulation [7] was 1.1% (inactive). For the same compound, the inhibition of viability [8] was -8.9% (inactive), the viability decrease (inhibition) [9] was 12.5% (inactive) and the viability decrease (inhibition) [10] was -9.4% (inactive). The red/green cell ratio (normalised) [11] was 0.76 (inactive), the normalised cell number [11, 15] was 1.25 and the normalised cell number [11, 16] was 0.95. The fold change [12, 17] was 0.91 (inactive), the fold change [12, 18] was 1.36 and the cell count [12, 19] was 9040. The cell count [12, 20] was 9920, the z-score [13, 21] was 0.417 (inactive) and the z-score [13, 22] was 0.115. For the same compound, the remaining NAD [14] was 10 nM (inactive).

For `C[C@H](O)C(=O)Nc1c(I)c(C(=O)NC(CO)CO)c(I)c(C(=O)NC(CO)CO)c1I`, the survival [1] was 3.75 (inactive), the parasite load remaining [2] was 99% (inactive) and the viability [2] was 105%. The nuclear beta-catenin stimulation ([3]; at 10 µM) was -2.7% (inactive), the nuclear beta-catenin stimulation ([3]; stimulation, at 2 µM) was 2.4% and the insulin secretion stimulation [4] was 3.4% (inactive). For the same compound, the viability decrease [5] was 0.8% (inactive), the tube area decrease [6] was -18.2% (inactive) and the GLP1 secretion stimulation [7] was 0.1% (inactive). The inhibition of viability [8] was -1.3% (inactive), the viability decrease (inhibition) [9] was 15% (inactive) and the viability decrease (inhibition) [10] was -3.1% (inactive). For the same compound, the red/green cell ratio (normalised) [11] was 1.21 (inactive), the normalised cell number [11, 15] was 0.98 and the normalised cell number [11, 16] was 1.18. The fold change [12, 17] was 0.849 (inactive), the fold change [12, 18] was 2.22 and the cell count [12, 19] was 8600. The cell count [12, 20] was 10100, the z-score [13, 21] was -0.551 (inactive) and the z-score [13, 22] was -0.888.

For `CC(=O)N(CC(O)CO)c1c(I)c(C(=O)NCCO)c(I)c(C(=O)NCC(O)CO)c1I` (configuration not stated), the nuclear beta-catenin stimulation ([3]; at 10 µM) was 9.8% (inactive), the nuclear beta-catenin stimulation ([3]; stimulation, at 2 µM) was 0.7% and the insulin secretion stimulation [4] was 0.3% (inactive). The viability decrease [5] was -3.3% (inactive), the tube area decrease [6] was 1.4% (inactive) and the GLP1 secretion stimulation [7] was 2.4% (inactive). For the same compound, the inhibition of viability [8] was -3.1% (inactive), the viability decrease (inhibition) [9] was -2.5% (active) and the viability decrease (inhibition) [10] was 0.4% (inactive). The red/green cell ratio (normalised) [11] was 0.83 (inactive), the normalised cell number [11, 15] was 1.22 and the normalised cell number [11, 16] was 1.02. For the same compound, the fold change [12, 17] was 0.937 (inactive), the fold change [12, 18] was 0.945 and the cell count [12, 19] was 9070. For the same compound, the cell count [12, 20] was 9680 and the remaining NAD [14] was 10 nM (inactive).

For `CCOc1ccc(NC(=O)CC(C)O)cc1` (configuration not stated), the nuclear beta-catenin stimulation ([3]; at 10 µM) was -2.6% (inactive), the nuclear beta-catenin stimulation ([3]; stimulation, at 2 µM) was 0.2% and the insulin secretion stimulation [4] was 0.2% (inactive). For the same compound, the viability decrease [5] was -0.1% (inactive), the tube area decrease [6] was 4.3% (inactive) and the GLP1 secretion stimulation [7] was -3.3% (inactive). For the same compound, the inhibition of viability [8] was 1.4% (inactive), the viability decrease (inhibition) [9] was -2.6% (active) and the viability decrease (inhibition) [10] was -15.7% (inactive). For the same compound, the red/green cell ratio (normalised) [11] was 1.16 (inactive), the normalised cell number [11, 15] was 0.83 and the normalised cell number [11, 16] was 0.96. For the same compound, the fold change [12, 17] was 0.956 (inactive), the fold change [12, 18] was 0.822 and the cell count [12, 19] was 9180. The cell count [12, 20] was 9600 and the remaining NAD [14] was 10 nM (inactive).
